Records with an inconclusive call do not appear. A call without a number means that no potency is given here. Activity calls are given as the source filed them. Unless noted, calls come from the whole dose curve; as a rule, active = well fitted curve in the direction sought with a large enough effect in the repeat runs; inconclusive = weak or mixed curves; inactive = no such curve, though single readings can be large; an effect the other way counts as inactive or inconclusive.
System: not listed separately
Assay: qHTS assay to identify small molecule antagonists of the androgen receptor (AR) signaling pathway - cell viability counter screen (AID 743033; note: nearly all actives have a fitted effect of over 45% in size)
Conditions: AR-bla HEK293 viability, CellTiter-Glo luminescence, 16 h; series mostly up to 58.5 µM

SMILES	outcome
Cc1ccnc(N)c1	inactive
Cc1c(C(=O)c2c[nH]n(C)c2=O)ccc(S(C)(=O)=O)c1C1=NOCC1	inactive
CC(=O)Nc1ccc(OC(=O)c2ccccc2OC(C)=O)cc1	inactive
CCC/C=C(\C=O)CC	inactive
CCCCCCCCCCCCCCCCCCOCCO	inactive
[O]=[Mo](=[O])=[O]	inactive
N#CCC(=O)NN	inactive
CC(O)CC(C)O (configuration not stated)	inactive
C[Si]1(C)O[Si](C)(C)O[Si](C)(C)O[Si](C)(C)O[Si](C)(C)O1	inactive
CC(C)c1ccc(C=O)cc1	inactive
CC(=O)c1cc(C)oc1C	inactive
O=Cc1ccccc1Cl	inactive
COS(=O)(=O)O	inactive
ONc1ccccc1	inactive
CC(=O)OC(C)=O	inactive
NCC1(Cc2noc(=O)[nH]2)CCCCC1	inactive

SMILES	outcome
CCCCSCCCC	inactive
C=C(C)[C@@H]1CC=C(C)C(=O)C1	inactive
CC(=O)OCC(=O)Nc1cc(C#N)cc(NC(=O)COC(C)=O)c1Cl	inactive
CCCCCCCCCCCCCBr	inactive
CC1(C)Cc2cccc(N)c2O1	inactive
CC1CCc2c(N3CCC(O)CC3)c(F)cc3c(=O)c(C(=O)O)cn1c23 (configuration not stated)	inactive
O=C1OCCO1	inactive
CNCCS(=O)(=O)O	inactive
CCCCOC(=O)C(C)O (configuration not stated)	inactive
COc1ccc2c(c1)c1c3n2CCN(C)C3=NCC1	inactive
C=CC(=O)OCC1CCCO1 (configuration not stated)	inactive
N[C@@H](Cc1ccc(O)cc1)C(=O)O	inactive
COc1c2occc2c(OC)c2c(=O)cc(C)oc12	inactive
CC(C)OC(=O)CCC(=O)OC(C)C	inactive
Nc1nc(-c2ccccc2)c(Br)c(=O)[nH]1	inactive
C=CCSSCCC	inactive

Biological target: Androgen receptor (Homo sapiens) (UniProt P10275)
Sequence (P10275 whole entry, looked up): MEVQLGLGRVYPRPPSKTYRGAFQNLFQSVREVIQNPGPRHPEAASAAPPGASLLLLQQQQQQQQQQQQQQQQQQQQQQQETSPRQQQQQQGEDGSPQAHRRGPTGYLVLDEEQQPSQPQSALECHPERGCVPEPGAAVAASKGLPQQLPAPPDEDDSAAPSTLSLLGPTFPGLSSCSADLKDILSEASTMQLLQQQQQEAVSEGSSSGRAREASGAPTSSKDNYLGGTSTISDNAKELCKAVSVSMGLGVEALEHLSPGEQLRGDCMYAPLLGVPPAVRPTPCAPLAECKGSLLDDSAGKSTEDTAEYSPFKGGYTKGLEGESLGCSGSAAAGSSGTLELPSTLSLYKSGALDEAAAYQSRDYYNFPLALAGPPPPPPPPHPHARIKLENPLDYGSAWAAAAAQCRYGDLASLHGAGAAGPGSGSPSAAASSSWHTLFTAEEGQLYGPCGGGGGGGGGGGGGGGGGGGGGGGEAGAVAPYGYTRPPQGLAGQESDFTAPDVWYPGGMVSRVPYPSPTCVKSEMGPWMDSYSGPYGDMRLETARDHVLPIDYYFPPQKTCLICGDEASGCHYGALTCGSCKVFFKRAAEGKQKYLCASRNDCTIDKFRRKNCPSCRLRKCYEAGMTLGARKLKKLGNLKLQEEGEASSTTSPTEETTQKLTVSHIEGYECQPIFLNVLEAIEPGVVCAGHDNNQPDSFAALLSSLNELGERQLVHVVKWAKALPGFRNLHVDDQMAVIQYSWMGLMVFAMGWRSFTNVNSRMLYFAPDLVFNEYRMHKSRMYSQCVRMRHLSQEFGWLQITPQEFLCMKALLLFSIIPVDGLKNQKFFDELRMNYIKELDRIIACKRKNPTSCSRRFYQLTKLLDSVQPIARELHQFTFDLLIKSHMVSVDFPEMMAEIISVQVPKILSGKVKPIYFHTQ
Assay: qHTS assay to identify small molecule antagonists of the androgen receptor (AR) signaling pathway (AID 743035; active = well fitted inhibition curve with a large enough effect in the signal ratio in the repeat runs, not every such curve was filed as active; the % refers to the signal ratio)
Conditions: HEK293 AR-UAS-bla, R1881-stimulated, beta-lactamase FRET, 16 h; series mostly up to 58.5 µM
How it was run: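 R1881 agonist challenge of a HEK293 UAS-beta-lactamase AR reporter line in the presence of compound (16 h, 37C); signal taken as FRET fluorescence after 2 h with LiveBLAzer B/G substrate at room temperature.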

SMILES	outcome
Cc1c(C(=O)c2c[nH]n(C)c2=O)ccc(S(C)(=O)=O)c1C1=NOCC1	inactive
C#CCN[C@@H]1CCc2ccccc21	inactive
CC(=O)c1cc(C)oc1C	inactive
COc1ccc2c(c1)c1c3n2CCN(C)C3=NCC1	inactive

Biological target: Androgen receptor (Homo sapiens) (UniProt P10275)
Assay: qHTS assay to identify small molecule agonists of the androgen receptor (AR) signaling pathway using the MDA cell line (AID 743040; note: nearly all actives have a fitted effect of over 20% in size)
Conditions: MDA-kb2 AR-luc cells, MMTV luciferase, 16 h; series mostly up to 70.3 µM
How it was run: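 Agonist activity is measured as luciferase luminescence in human MDA-kb2 cells whose MMTV reporter responds to both AR and GR. Compounds in DMSO incubate 16 h at 37C, 0% CO2, and ONE-Glo is read after 30 min.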

SMILES	Potency
Cc1c(C(=O)c2c[nH]n(C)c2=O)ccc(S(C)(=O)=O)c1C1=NOCC1	inactive
C#CCN[C@@H]1CCc2ccccc21	inactive
CC(=O)c1cc(C)oc1C	inactive
COc1ccc2c(c1)c1c3n2CCN(C)C3=NCC1	inactive
Nc1nc(-c2ccccc2)c(Br)c(=O)[nH]1	inactive

System: not listed separately
Assay: qHTS assay to identify small molecule antagonists of the androgen receptor (AR) signaling pathway using the MDA cell line - cell viability counter screen (AID 743041; note: nearly all actives have a fitted effect of over 45% in size)
Conditions: MDA-kb2 viability, CellTiter-Fluor, 16 h, cells co-treated with R1881 androgen agonist; series mostly up to 70.3 µM
How it was run: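 qHTS viability read-out; MDA-kb2 AR-luc; R1881-stimulated; 16 h exposure at 37C, 0% CO2; CellTiter-Fluor, 30 min; fluorescence intensity.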

SMILES	Potency
Cc1ccnc(N)c1	inactive
Cc1c(C(=O)c2c[nH]n(C)c2=O)ccc(S(C)(=O)=O)c1C1=NOCC1	inactive
CC(=O)Nc1ccc(OC(=O)c2ccccc2OC(C)=O)cc1	inactive
C#CCN[C@@H]1CCc2ccccc21	inactive
CCC/C=C(\C=O)CC	inactive
CCCCCCCCCCCCCCCCCCOCCO	inactive
[O]=[Mo](=[O])=[O]	inactive
CC(O)CC(C)O (configuration not stated)	inactive
C[Si]1(C)O[Si](C)(C)O[Si](C)(C)O[Si](C)(C)O[Si](C)(C)O1	inactive
CC(C)c1ccc(C=O)cc1	inactive
CC(=O)c1cc(C)oc1C	inactive
O=Cc1ccccc1Cl	inactive
COS(=O)(=O)O	inactive
ONc1ccccc1	inactive
CC(=O)OC(C)=O	inactive
NCC1(Cc2noc(=O)[nH]2)CCCCC1	inactive
CCCCSCCCC	inactive

SMILES	Potency
C=C(C)[C@@H]1CC=C(C)C(=O)C1	inactive
CC(=O)OCC(=O)Nc1cc(C#N)cc(NC(=O)COC(C)=O)c1Cl	inactive
CCCCCCCCCCCCCBr	inactive
CC1(C)Cc2cccc(N)c2O1	inactive
CC1CCc2c(N3CCC(O)CC3)c(F)cc3c(=O)c(C(=O)O)cn1c23 (configuration not stated)	inactive
O=C1OCCO1	inactive
CNCCS(=O)(=O)O	inactive
CCCCOC(=O)C(C)O (configuration not stated)	inactive
COc1ccc2c(c1)c1c3n2CCN(C)C3=NCC1	inactive
C=CC(=O)OCC1CCCO1 (configuration not stated)	inactive
N[C@@H](Cc1ccc(O)cc1)C(=O)O	inactive
COc1c2occc2c(OC)c2c(=O)cc(C)oc12	inactive
CC(C)OC(=O)CCC(=O)OC(C)C	inactive
Nc1nc(-c2ccccc2)c(Br)c(=O)[nH]1	inactive
C=CCSSCCC	inactive
CC1(C)[C@H]2CC[C@](C)(C2)[C@H]1O	inactive

Biological target: Androgen receptor (Homo sapiens) (UniProt P10275)
Assay: qHTS assay to identify small molecule antagonists of the androgen receptor (AR) signaling pathway using the MDA cell line (AID 743042; note: nearly all actives have a fitted effect of over 55% in size)
Conditions: MDA-kb2 AR-luc, MMTV luciferase, R1881 antagonist, 16 h; series mostly up to 70.3 µM
How it was run: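 MDA-kb2 cells (human breast carcinoma, stably carrying an MMTV-luciferase reporter responsive to AR and GR) were plated at 3,000 cells/well and preincubated 5 hr at 37C, then given compound plus R1881 agonist for 16 h. ONE-Glo luminescence was read.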

SMILES	outcome
Cc1c(C(=O)c2c[nH]n(C)c2=O)ccc(S(C)(=O)=O)c1C1=NOCC1	inactive
C#CCN[C@@H]1CCc2ccccc21	inactive
CC(=O)c1cc(C)oc1C	inactive

Source: PubChem BioAssay (Tox21)
